This note sets out measurements from PubChem BioAssay (NCATS).

Each structure is given as a SMILES string. Records with an inconclusive call do not appear. Unmarked numbers belong to inactive results. Calls follow the shape of the dose curve; as a rule, active = well fitted inhibition curve with a large enough effect; inconclusive = small, poorly fitted or top-dose-only effect; inactive = no such curve, though single readings can be large or run the other way.

The test has as its target Retinaldehyde dehydrogenase 3 (Homo sapiens) (UniProt P47895). The test can be described thus: qHTS for Inhibitors of the Aldehyde Dehydrogenase Family (ALDH1A3) Primary screen (AID 2061315).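 Also: plate controls were DMSO vehicle for no effect and reference inhibitor for full effect.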 To be noted: ALDH inhibition qHTS; series mostly up to 56 µM; activity change, negative = inhibition: at the top concentration.
In the case of `Nc1nc(CC(=O)Nc2ccc(CCNCC(O)c3ccccc3)cc2)cs1` (centres undefined), the “activity change, negative = inhibition” value was 3.81%.

For the compound `COCc1c(Cl)ccc2c1CC[C@H]2c1ncc[nH]1`, the “activity change, negative = inhibition” value was 6.09%.

Consider `O=C(Nc1ccc(F)cc1)N1CCc2ccccc2C1c1ccc(C(F)(F)F)cc1` (centres undefined), for which the “activity change, negative = inhibition” value was -18.2%. The value for `NCc1c[nH]c(=S)n1[C@@H]1CCc2c(F)cc(F)cc2C1` was 6.02%. For `Nc1nc2c(c(N3CCNCC3)n1)CCC1=C2[C@@H]2CCCC[C@@H]2O1`, the “activity change, negative = inhibition” value is 14.8%. As for `C[C@H](Nc1cc2c(-c3ccc4c(c3)OCO4)noc2cn1)c1ccccc1`, the “activity change, negative = inhibition” value was 16.9%.

For `COC(=O)C(Cc1ccc(OCCn2c(=O)sc3cc(C(=O)c4ccccc4)ccc32)cc1)C(=O)OC`, the “activity change, negative = inhibition” value is -2.51%. For `Cc1nc2n(c(=O)c1CCN1CCC(c3noc4cc(F)ccc34)CC1)CCC[C@H]2O`, the “activity change, negative = inhibition” value was 12.6%.

As for `CCOc1ccc(-n2c([C@@H](C)N(Cc3cccnc3)C(=O)Cc3ccc(OC(F)(F)F)cc3)nc3ncccc3c2=O)cc1`, the “activity change, negative = inhibition” value is 4.64%. As for `O=C1N=C(N2CCOCC2)CN1c1ccc(Cl)cc1`, the “activity change, negative = inhibition” value is -6.41%. `CO[C@@H]1[C@@H](O[C@H]2O[C@@H](C)[C@H](O[C@@H]3C[C@](C)(O)[C@H](O)[C@@H](C)O3)[C@@H](N(C)C)[C@@H]2O)[C@@H](CC=O)C[C@@H](C)[C@@H](O[C@H]2CC[C@H](N(C)C)[C@H](C)O2)/C=C/C=C/C[C@@H](C)OC(=O)C[C@H]1O`: the “activity change, negative = inhibition” value is 4.23%. Turning to `O=C(Nc1cccnn1)N1CCN(c2nccc(-c3ccc(F)c(F)c3)n2)CC1`, the “activity change, negative = inhibition” value was -5.25% [at 114 µM].

For `Cn1c(SCC(=O)N2CCC[C@H]2C(=O)Nc2ccccc2-c2ccccc2)nc2ccccc21`, the “activity change, negative = inhibition” value was 3.86%. On to `N[C@@H](CC(=O)Nc1ccc(Oc2cc(F)c(F)cc2Br)cc1)C(=O)O`, for which the “activity change, negative = inhibition” value is 8.64%.
